# Assay results published in PubChem BioAssay.
# Values joined by “and” are separate entries in the source; they are usually repeats but may differ in a detail not shown here. Equal values may be shown once. Active and inactive are the calls of the source. Unless noted, no rule for the calls is given here.
# Key:
# [1] = kinase inhibitors against Plasmodium liver-stage infection, cell-based, known kinase inhibitor set, luminescence, hepatoma host viability (AID 624392); details: Plasmodium liver stage in hepatoma cells, luciferase luminescence, concentration not given here; liver cell % of control: measured here: host liver cell viability; parasite % of control: stronger effect = lower value;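 also: infected cells incubated roughly two days before readout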
# [2] = tested on: Hepatitis C virus NS3 helicase; test: HCV NS3 helicase inhibitors, primary screen, biochemical, fluorescence polarization, LOPAC1280 library (AID 687035; in the data active = inhibition above about 37%); details: Purified HCV NS3 helicase, Cy5-dT15 ssDNA binding fluorescence polarization; stronger effect = higher value; concentration not given here
# [3] = Cy5 fluorescence quenching or enhancement artefacts, artefact control for HCV NS3 helicase inhibitor project, biochemical, LOPAC1280 (AID 687037); details: Cy5-DNA-NS3h complex fluorescence interference counterscreen
# [4] = tested on: Hepatitis C virus NS3 helicase; test: HCV NS3 helicase inhibitors, primary screen, biochemical, fluorescence polarization, NIH Clinical Collection (AID 743270); details: NS3 helicase binding to Cy5-dT15 DNA, stronger effect = higher value, concentration not given here
# [5] = target: Single-stranded DNA-binding protein (Escherichia coli (strain K12)) (UniProt P0AGE0); test: E. coli SSB displacement from DNA, counter-screen for HCV NS3 helicase inhibitor project, biochemical, fluorescence polarization, NIH Clinical Collection (AID 743271; in the data active = inhibition above about 28%); details: stronger effect = higher value, concentration not given here
# [6] = fluorescence interference in NS3h assay format, artefact control for HCV NS3 helicase inhibitor project, biochemical, NIH Clinical Collection (AID 743272); details: fluorescence interference counterscreen, stronger effect = lower value;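 also: HCV NS3 helicase with a Cy5 labelled single stranded DNA probe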
# [7] = Cy5 fluorescence interference with SSB-bound oligo, artefact control for HCV NS3 helicase inhibitor project, biochemical, NIH Clinical Collection, E. coli SSB (AID 743268)
# [8] = tested on: Neuropilin-2 / VEGF-C interaction (human); test: inhibitors of NRP2–VEGF-C binding, biochemical, microplate binding format, z-score (AID 743281); details: microplate NRP2/VEGF-C binding assay
smiles,measurement,setting,value
COc1ccc(CNc2nc(NCc3ccc(OC)cc3)c3[nH]cnc3n2)cc1,liver cell % of control,[1],92.9%
same,parasite % of control,[1],590% (inactive)
COc1cc(NC(=O)c2nccnc2N)cc(C(=O)Nc2cccc(C(F)(F)F)c2)c1,liver cell % of control,[1],97.3%
same,parasite % of control,[1],84.9% (inactive)
CC(C)C(CO)Nc1nc(Nc2cc(C(=O)O)cc(C(=O)O)c2)c2ncn(C(C)C)c2n1 (stereo not drawn),liver cell % of control,[1],107%
same,parasite % of control,[1],38% (inactive)
O=C(Nc1ccc(-c2csc(Nc3cccc(C(F)(F)F)c3)n2)cc1)c1cccc(C(F)(F)F)c1,liver cell % of control,[1],101%
same,parasite % of control,[1],45.1% (inactive)
Nc1ncc(-c2cccnc2)nc1C(=O)c1cccnc1,liver cell % of control,[1],98.8%
same,parasite % of control,[1],75.4% (inactive)
COc1cc(NC(=O)c2cc(C)on2)cc(C(=O)Nc2cccc(C(F)(F)F)c2)c1,liver cell % of control,[1],96.5%
same,parasite % of control,[1],66.6% (inactive)
COc1ccc(CNc2nc(NCc3ccc(OC)cc3)c3ncn(C4CCCC4)c3n2)cc1,liver cell % of control,[1],90.6%
same,parasite % of control,[1],265% (inactive)
Cc1ccc(C(=O)Nc2cccc(C(F)(F)F)c2)cc1Nc1cncnc1,liver cell % of control,[1],102%
same,parasite % of control,[1],53.6% (inactive)
Nc1ncnc2c1c(I)cn2[C@@H]1C[C@H](N)[C@@H](O)[C@H]1O,inhibition,[2],-1% (inactive)
same,fluorescence ratio (interference),[3],0.9 (inactive)
C=CC(=O)Nc1cccc(N(C)c2ccnc(Nc3ccc(N4CCN(C)CC4)cc3)n2)c1,liver cell % of control,[1],95.1%
same,parasite % of control,[1],6.04% (inactive)
CCN1CCN(Cc2ccc(NC(=O)c3cc(NC(=O)c4cc(C)on4)cc(OC)c3)cc2C(F)(F)F)CC1,liver cell % of control,[1],99.3%
same,parasite % of control,[1],92.3% (inactive)
CC(C)n1cnc2c(N(C)c3ccccc3)nc(N(CCN(C)C)Cc3ccccc3)nc21,liver cell % of control,[1],84.5%
same,parasite % of control,[1],24.1% (inactive)
O=C(Nc1cccc(-c2csc(Nc3cccc(C(F)(F)F)c3)n2)c1)c1ccccc1,liver cell % of control,[1],97.7%
same,parasite % of control,[1],68.7% (inactive)
COc1cc(NC(=O)c2cnc(N)s2)cc(C(=O)Nc2cccc(C(F)(F)F)c2)c1,liver cell % of control,[1],98.2%
same,parasite % of control,[1],79% (inactive)
NC1=NC(=O)C(=Cc2ccc(-c3ccc(S(N)(=O)=O)cc3)o2)S1,liver cell % of control,[1],104%
same,parasite % of control,[1],97.3% (inactive)
CCN1CCN(Cc2ccc(NC(=O)c3ccc(C)c(NC(=O)N4CCNC4=O)c3)cc2C(F)(F)F)CC1,liver cell % of control,[1],93%
same,parasite % of control,[1],163% (inactive)
O=C(Nc1cccc(-c2csc(Nc3ccc(Cl)cc3)n2)c1)c1cc([N+](=O)[O-])cc(C(F)(F)F)c1,liver cell % of control,[1],95.1%
same,parasite % of control,[1],192% (inactive)
CS(=O)(=O)Nc1ccc(-c2ccc(C=C3SC(N)=NC3=O)o2)cc1,liver cell % of control,[1],105%
same,parasite % of control,[1],130% (inactive)
CC(=O)N[C@H]1[C@H]([C@H](O)[C@H](O)CO)OC(C(=O)O)=C[C@@H]1O,inhibition,[2],2% (inactive)
same,fluorescence ratio (interference),[3],1 (inactive)
CN(c1ccccc1CNc1nc(Nc2ccc3c(c2)CC(=O)N3)ncc1C(F)(F)F)S(C)(=O)=O,liver cell % of control,[1],53.6% and 51.8% and 95%
same,parasite % of control,[1],7.61% (inactive) and 53% (inactive) and 167% (inactive)
O=C(O)COCCN1CCN([C@@H](c2ccccc2)c2ccc(Cl)cc2)CC1,inhibition,[4],-1.98% (inactive)
same,inhibition,[5],-1.64% (inactive)
same,fluorescence ratio,[6],0.95 (inactive)
Cc1ccc2nc(CN(CCN(Cc3nc4ccc(C)cc4[nH]3)Cc3nc4ccc(C)cc4[nH]3)Cc3nc4ccc(C)cc4[nH]3)[nH]c2c1,inhibition,[2],0% (inactive)
same,fluorescence ratio (interference),[3],1 (inactive)
CO/N=C(/C(=O)N[C@@H]1C(=O)N2C(C(=O)O)=C(CSc3nc(=O)c(O)nn3C)CSC12)c1csc(N)n1 (stereo partly drawn),inhibition,[2],-2% (inactive)
same,fluorescence ratio (interference),[3],1 (inactive)
CC(C)n1cnc2c(Nc3cccc(Cl)c3)nc(NCCCO)nc21,liver cell % of control,[1],90.1%
same,parasite % of control,[1],206% (inactive)
CC(=O)Nc1ccc(C(C)C(=O)Nc2ncc(C(C)C)s2)cc1 (stereo not drawn),liver cell % of control,[1],53.4% and 52.2% and 52.5%
same,parasite % of control,[1],136% (inactive) and 128% (inactive) and 133% (inactive)
CN(C)c1nc2c(Br)c(Br)c(Br)c(Br)c2[nH]1,inhibition,[2],1% (inactive)
same,fluorescence ratio (interference),[3],1 (inactive)
Fc1cccc(/C=N\N=C/c2cccc(F)c2)c1,inhibition,[2],-2% (inactive)
same,fluorescence ratio (interference),[3],1 (inactive)
CC/C(O)=N/S(=O)(=O)c1ccc(-c2c(-c3ccccc3)noc2C)cc1,fluorescence ratio,[7],1.03 (inactive)
same,inhibition,[4],-1.97% (inactive)
same,inhibition,[5],-2.76% (inactive)
same,fluorescence ratio,[6],1.01 (inactive)
CC(C)n1cnc2c(N(C)c3cccc(Cl)c3)nc(N(CCO)CCO)nc21,liver cell % of control,[1],93.8%
same,parasite % of control,[1],100% (inactive)
O=C1CN(/N=C\c2ccc(-c3ccc([N+](=O)[O-])cc3)o2)C(=O)N1,inhibition,[2],-3% (inactive)
same,fluorescence ratio (interference),[3],1 (inactive)
CCN1CCN(Cc2ccc(NC(=O)c3ccc(C)c(NC(=O)c4nccn4C)c3)cc2C(F)(F)F)CC1,liver cell % of control,[1],101%
same,parasite % of control,[1],90.4% (inactive)
COc1cc(C(=O)NC2CCN(C)CC2)ccc1Nc1ncc2c(n1)N(C1CCCCC1)CCC(=O)N2C,liver cell % of control,[1],81.9%
same,parasite % of control,[1],520% (inactive)
O=C(Nc1cccc(-c2csc(Nc3ccc(Cl)cc3)n2)c1)c1cccc(C(F)(F)F)c1,liver cell % of control,[1],97.6%
same,parasite % of control,[1],115% (inactive)
CC(C)ON([C@@H](C(=O)NO)C(C)C)S(=O)(=O)c1ccc(-c2ccccc2)cc1,inhibition,[2],-1% (inactive)
same,fluorescence ratio (interference),[3],0.9 (inactive)
C=CCc1cccc(/C=N\NC(=O)CN2CCN(Cc3ccccc3)CC2)c1O,inhibition,[2],1% (inactive)
same,fluorescence ratio (interference),[3],0.9 (inactive)
OCCCNc1nccc(-c2cc(Nc3cccc(Cl)c3)ncn2)n1,liver cell % of control,[1],81.8%
same,parasite % of control,[1],176% (inactive)
CC(C)C(CO)N(Cc1cccc(F)c1)c1nc(Nc2cccc(Cl)c2)c2ncn(C(C)C)c2n1 (stereo not drawn),liver cell % of control,[1],91.9%
same,parasite % of control,[1],62.1% (inactive)
NC(=O)c1cccc(-c2cc(Oc3ccc(OC(F)(F)F)cc3)ncn2)c1,liver cell % of control,[1],101%
same,parasite % of control,[1],113% (inactive)
CO[C@H]1C=CO[C@@]2(C)Oc3c(C)c(O)c4c(O)c(c5c(c4c3C2=O)=NC2(CCN(CC(C)C)CC2)N=5)NC(=O)C(C)=CC=C[C@H](C)[C@H](O)[C@@H](C)[C@@H](O)[C@@H](C)[C@H](OC(C)=O)[C@@H]1C,fluorescence ratio,[7],0.96 (inactive)
same,inhibition,[4],-2.77% (inactive)
same,inhibition,[5],1.44% (inactive)
same,fluorescence ratio,[6],0.96 (inactive)
CO[C@H]1C=CO[C@@]2(C)Oc3c(C)c(O)c4c(O)c(c5c(c4c3C2=O)NC2(CCN(CC(C)C)CC2)N=5)=NC(=O)/C(C)=C\C=C[C@H](C)[C@H](O)[C@@H](C)[C@@H](O)[C@@H](C)[C@H](OC(C)=O)[C@@H]1C,outcome,[8],inactive
CC(=O)/C(C)=N\O,inhibition,[2],-1% (inactive)
same,fluorescence ratio (interference),[3],1.1 (inactive)
COc1cc(C(=O)NC2CCN(C)CC2)ccc1Nc1ncc2c(n1)N(Cc1ccccc1)CCC(=O)N2C,liver cell % of control,[1],97.7%
same,parasite % of control,[1],579% (inactive)
Cc1cc(C(=O)Nc2cc(Nc3ccc4c(C=Cc5ccccn5)n[nH]c4c3)ccc2F)n(C)n1,liver cell % of control,[1],75.4% and 84.5% and 95.8%
same,parasite % of control,[1],17.4% (inactive) and 18.3% (inactive) and 40.1% (inactive)
CO[C@H]1C=CO[C@@]2(C)Oc3c(C)c(O)c4c(O)c(c(/C=N/N5CCN(C6CCCC6)CC5)c(O)c4c3C2=O)NC(=O)C(C)=CC=C[C@H](C)[C@H](O)[C@@H](C)[C@@H](O)[C@@H](C)[C@H](OC(C)=O)[C@@H]1C,fluorescence ratio,[7],1.02 (inactive)
same,inhibition,[4],-3.56% (inactive)
same,inhibition,[5],9.91% (inactive)
same,fluorescence ratio,[6],1.01 (inactive)
COCCCC/C(=N/OCCN)c1ccc(C(F)(F)F)cc1,inhibition,[2],-1% (inactive)
same,fluorescence ratio (interference),[3],1 (inactive)
CCOC(=O)N1CCN(/[N+]([O-])=N\Oc2ccc([N+](=O)[O-])cc2[N+](=O)[O-])CC1,inhibition,[2],-3% (inactive)
same,fluorescence ratio (interference),[3],1.1 (inactive)
